In PubChem BioAssay (NCATS):
Records with an inconclusive call do not appear. Calls of active or inactive are those of the source. The call rests on the fitted dose curve; in most records, active means well fitted curve in the direction sought with a large enough effect; inconclusive means small, poorly fitted or top-dose-only effect, or another doubt; inactive means no such curve, though single readings can be large; an effect the other way counts as inactive or inconclusive.

Legend:
[1] = test system: Zika virus NS2B-NS3 protease (linked construct); experiment: Primary screen NINDS Rhodamine qHTS for Zika virus inhibitors (AID 1347160); further: potency means the concentration at half of the fitted maximal effect; nearly all actives have a fitted effect of over 55% in size
Outline: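 Percent inhibition, normalized to uninhibited and enzyme-free controls, is fitted to a 4-parameter Hill equation. Fluorescence change comes from a 15-min cleavage of 1.5 microM bis-peptide Rhodamine110 substrate by 25 nM linked NS2B-NS3 at room temperature.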

[2] = HPAF-II Cancer Cell Toxicity qHTS against the NCATS CANVASS Library (AID 1347346); further: series mostly up to about 38 µM; nearly all actives have a fitted effect of over 55% in size
Outline: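 Luminescence from CellTiter-Glo, added after 72 h compound exposure and a 15 min room-temperature incubation, served as the viability readout. HPAF-II cells (1000/well) received an 11-point concentration series.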

[3] = OV-SAHO Cancer Cell Toxicity qHTS against the NCATS CANVASS Library (AID 1347348); further: series mostly up to about 38 µM; nearly all actives have a fitted effect of over 55% in size
Outline: (§1)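 1000 cells/well seeded and rested 4 h at 37 °C before pin transfer of compounds in an 11-pnt series. Exposure 72 h at 37 °C/5% CO2; viability by CellTiter-Glo luminescence after 15 min at room temperature.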

[4] = Panc-1005 Cancer Cell Toxicity qHTS against the NCATS CANVASS Library (AID 1347349); further: series mostly up to about 38 µM; nearly all actives have a fitted effect of over 60% in size
Outline: as §1

[5] = U-118MG Cancer Cell Toxicity qHTS against the NCATS CANVASS Library (AID 1347351); further: series mostly up to about 38 µM
Outline: as §1

[6] = COV-362 Cancer Cell Toxicity qHTS against the NCATS CANVASS Library (AID 1347352); further: series mostly up to about 38 µM
Outline: (§2)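 Luminescent ATP read-out (CellTiter-Glo, 15min at room temperature) measures survival after cells face an 11-point compound series for 72 hours at 37 degrees C/5% CO2.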

[7] = A2780 Cisplatin Sensitive Ovarian Cancer Cell Toxicity qHTS against the NCATS CANVASS Library (AID 1347353); further: series mostly up to about 46 µM; nearly all actives have a fitted effect of over 60% in size
Outline: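 Luminescent ATP content (ATPLite, 10 min at room temperature) served as the read-out after cells had been exposed to compounds for 72 hours at 37 °C. Dosing followed an 11-point concentration series.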

[8] = UWB1.289-WTBRCA1 Cancer Cell Toxicity qHTS against the NCATS CANVASS Library (AID 1347354)
Outline: as §2

[9] = HEK-293 Cancer Cell Toxicity qHTS against the NCATS CANVASS Library (AID 1347355); further: series mostly up to about 46 µM; nearly all actives have a fitted effect of over 65% in size
Outline: as §2

[10] = HEK293 18hr Apoptosis Induction qHTS against the NCATS CANVASS Library (AID 1347357)
Outline: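 HEK293 cells (500 per well, DMEM with 10% FBS) were treated with natural products, incubated 18 hours at 37 degrees C, then caspase-3/7 activity was read by Caspase-Glo luminescence after 15 min at room temperature.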

[11] = HPAF-II 12hr Apoptosis Induction qHTS against the NCATS CANVASS Library (AID 1347358)
Outline: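 500 HPAF-II cells/well; cmpds 11-pt; 12 hr, 37 degrees C/5% CO2; Caspase-Glo 3/7 added, 15 min RT dark; luminescence read. Doxorubicin titration as control.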

[12] = HEK293 24hr Apoptosis Induction qHTS against the NCATS CANVASS Library (AID 1347359)
Outline: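 HEK293 cells, 500 per well, exposed to an 11-point compound series for 24 hours at 37 degrees C. Caspase 3/7 activity read by Caspase-Glo luminescence (DEVD substrate) after 15 min at room temperature.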

[13] = HPAF-II 18hr Apoptosis Induction qHTS against the NCATS CANVASS Library (AID 1347360)
Outline: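 HPAF-II cells (500/well, DMEM + 10% FBS) were exposed to compounds for 18 hours at 37 degrees C. Caspase-3/7 activity was then read by Caspase-Glo 3/7 luminescence after 15 min at room temperature.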

[14] = HEK293 12hr Apoptosis Induction qHTS against the NCATS CANVASS Library (AID 1347361)
Outline: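 Read-out: Caspase-Glo 3/7 luminescence (DEVD substrate), 15 min RT. Preceded by 12 h compound exposure of HEK293, 500 cells/well, 11-pt qHTS titration; doxorubicin titration as control.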

[15] = test system: NAD(P)H diaphorase (Clostridium kluyveri); experiment: Diaphorse counterscreen qHTS: Assay Interference Panel against the NCATS CANVASS Library (AID 1347362)
Outline: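 Clostridium kluyveri diaphorase in PBS + 0.01% Tween-20 preincubated 15 min with compounds. Resazurin and NADH then added for 5 min at room temperature in the dark; resorufin fluorescence read (ex 525, em 598).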

[16] = molecular target: Luciferin 4-monooxygenase (Photinus pyralis) (UniProt P08659); experiment: Firefly luciferase counterscreen qHTS: Assay Interference Panel against the NCATS CANVASS Library (AID 1347363); further: series mostly up to about 57 µM
Chain of Luciferin 4-monooxygenase (Photinus pyralis) (P08659 whole entry, looked up): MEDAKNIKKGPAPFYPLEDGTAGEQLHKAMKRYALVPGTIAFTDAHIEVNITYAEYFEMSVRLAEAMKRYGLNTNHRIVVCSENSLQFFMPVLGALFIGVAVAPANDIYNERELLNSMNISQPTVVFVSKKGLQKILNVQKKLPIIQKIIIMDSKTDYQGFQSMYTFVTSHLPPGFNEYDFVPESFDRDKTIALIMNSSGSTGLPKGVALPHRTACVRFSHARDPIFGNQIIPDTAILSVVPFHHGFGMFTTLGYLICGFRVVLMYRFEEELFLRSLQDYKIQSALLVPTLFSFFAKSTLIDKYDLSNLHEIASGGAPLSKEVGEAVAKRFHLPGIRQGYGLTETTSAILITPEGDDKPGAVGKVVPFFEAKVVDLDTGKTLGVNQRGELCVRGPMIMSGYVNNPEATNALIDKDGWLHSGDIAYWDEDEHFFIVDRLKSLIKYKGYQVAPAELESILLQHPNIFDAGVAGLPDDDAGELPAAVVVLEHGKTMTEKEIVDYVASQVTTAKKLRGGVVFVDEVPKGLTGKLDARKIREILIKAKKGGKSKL
Outline: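 Purified P. pyralis luciferase (0.04 ug/mL, 4x reagent) added to Tris-acetate buffer with 0.013 mM D-luciferin, 0.013 mM ATP and 13.3 mM Mg-acetate; compounds preincubated 15 min, then luminescence read after 5 min, RT.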

[17] = KB-8-5-11 Cancer Cell Toxicity qHTS against the NCATS CANVASS Library (AID 1347364); further: nearly all actives have a fitted effect of over 75% in size
Outline: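 Plate 500 KB-8-5-11 cells per well in DMEM + 10% FBS, add compounds by pin transfer, incubate 72 hr at 37C. Add CellTiter-Glo, wait 10 minutes at room temperature, read luminescence.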

[18] = SDT Cancer Cell Toxicity qHTS against the NCATS CANVASS Library (AID 1347365);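 further: SDT canine glioma cells 500 per well in 1536 well plates; series mostly up to about 46 µM; nearly all actives have a fitted effect of over 60% in size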
Outline: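 qHTS, SDT dog glioma line, 500 cells/well; cpds 11 pts; 72 hr, 37C, 5% CO2; CellTiterGlo ATP luminescence.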

[19] = KB-3-1 Cancer Cell Toxicity qHTS against the NCATS CANVASS Library (AID 1347366); further: series mostly up to about 46 µM; nearly all actives have a fitted effect of over 75% in size
Outline: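 KB-3-1 cells (500 cells/well) in DMEM + 10% FBS were treated with compounds for 72 hr at 37C, 5% CO2. Viability was read as CellTiter-Glo luminescence after 10 minutes at room temperature.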

[20] = G06 Cancer Cell Toxicity qHTS against the NCATS CANVASS Library (AID 1347368); further: nearly all actives have a fitted effect of over 60% in size
Outline: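 Dog G06 glioma line, 500 cells/well; cpds pin-transferred, 11-pt; 72 hr, 37C/5% CO2; CellTiterGlo luminescence (ATP) endpoint.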

[21] = MCF7 Cancer Cell Toxicity qHTS against the NCATS CANVASS Library (AID 1347369); further: series mostly up to about 46 µM
Outline: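 MCF7, 500 cells/well; cpds 11-pt qHTS; 72 hr, 37C/5% CO2; CellTiterGlo ATP luminescence.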

[22] = qHTS for ATAD5 Antagonist screened against the NCATS CANVASS Library (AID 1347370);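 further: HEK293T cells carrying an ATAD5 luciferase reporter co-treated with 10 µM 5-fluorouridine; series mostly up to about 46 µM; nearly all actives have a fitted effect of over 65% in size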
Outline: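 HEK293T cells with stably integrated ATAD5-luciferase reporter, 2000/well, 5 h attachment; compounds plus 10 µM 5-fluorouridine, 16 h at 37 °C. Luciferase luminescence read, with CellTiter-Fluor viability read first.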

[23] = J3T Cancer Cell Toxicity qHTS against the NCATS CANVASS Library (AID 1347371)
Outline: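 Cells plated at 500 per well, compounds pin-transferred, plates incubated 72 hr at 37C, then CellTiterGlo added and luminescence read to measure ATP content.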

[24] = molecular target: Nuclear receptor subfamily 1 group I member 3 (Homo sapiens) (UniProt Q14994); experiment: qHTS for Constitutive Androstane Receptor (CAR) Antagonist screened against the NCATS CANVASS Library (AID 1347372);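 further: cells stimulated with 50 nM CITCO agonist so inhibition reflects antagonism; series mostly up to about 46 µM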
Chain of Nuclear receptor subfamily 1 group I member 3 (Homo sapiens) (Q14994 whole entry, looked up): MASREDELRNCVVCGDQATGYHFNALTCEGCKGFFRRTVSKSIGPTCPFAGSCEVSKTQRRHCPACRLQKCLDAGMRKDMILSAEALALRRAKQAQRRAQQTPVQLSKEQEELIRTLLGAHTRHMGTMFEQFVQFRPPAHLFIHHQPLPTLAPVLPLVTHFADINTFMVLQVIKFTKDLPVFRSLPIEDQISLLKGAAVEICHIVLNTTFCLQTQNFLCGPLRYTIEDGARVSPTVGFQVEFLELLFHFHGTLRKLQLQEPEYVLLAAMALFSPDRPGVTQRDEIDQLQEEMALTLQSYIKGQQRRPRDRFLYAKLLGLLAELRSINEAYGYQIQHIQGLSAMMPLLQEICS
Outline: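 HepG2 cells stably carrying hCAR and CYP2B6-2.2kb luciferase reporter, 2500 cells/well, compound with 50 nM CITCO agonist for 24hr at 37C. ONE-Glo luminescence measured CAR activity; CellTiter-Fluor read viability.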

[25] = molecular target: Nuclear receptor subfamily 1 group I member 3 (Homo sapiens) (UniProt Q14994); experiment: qHTS for Constitutive Androstane Receptor (CAR) Agonist screened against the NCATS CANVASS Library (AID 1347373);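 further: every well also contained 1.5 µM PK11195 alongside the test compound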
Outline: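 HepG2-hCAR-CYP2B6 cells, 2500/well, attached 4hr; cpd + PK11195 1.5uM final; 24hr 37C 5% CO2. CellTiter-Fluor viability read, then ONE-Glo luminescence for CAR activation.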

[26] = qHTS for Hypoxia signaling pathway (HIF-1) agonists against the NCATS CANVASS Library (AID 1347375)
Outline: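 ME-180 HRE-bla reporter cells; 2,000/well, 0.5% dialyzed FBS; cpd added after 5 h, 17 h 37C/5% CO2; CCF4-AM 2 h RT; FRET 460/530 nm; CellTiter-Glo viability same wells, 30 min.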

[27] = 10-beta competent E. coli microbial cell viability qHTS against the NCATS CANVASS Library (AID 1347376); further: series mostly up to about 46 µM
Outline: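 E. coli 10-beta, 0.2 OD; cpds 11-pt; o/n 37C, 5% CO2; BacTiter-Glo 20 min RT; luminescence (ATP) = viable cells. Daunomycin ctrl.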

[28] = DH5-alpha competent E. coli microbial cell viability qHTS against the NCATS CANVASS Library (AID 1347377); conditions: outcome: dose series up to 46.1 µM unless noted
Outline: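 qHTS, 11-pt; E. coli DH5-alpha, 0.2 OD; o/n 37C/5% CO2; BacTiter-Glo, 20 min RT; luminescence.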

[29] = qHTS for H2AX Agonists against the NCATS CANVASS Library (AID 1347378)
Outline: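 CHO-K1 cells were plated overnight at 37C, then exposed to compounds (concentration series, 0.76% DMSO final) for 3 hr at 37C. Lysates received Eu-cryptate anti-pH2AX (S139) and d2 anti-H2AX antibodies; after 24 hr at room temperature, TR-FRET 665/620 nm ratio was read.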

[30] = qHTS for Antimalaria activity screened against the NCATS CANVASS Library (AID 1347380); further: potency means the concentration at half of the fitted maximal effect; nearly all actives have a fitted effect of over 40% in size
Outline: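 Dd2 strain, infected erythrocytes 2.5% Hct final / 0.3% parasitemia. 11-pt qHTS titration, 72 h, 37C, 5% O2, 5% CO2. Lysis buffer + SYBR Green, 18 h, fluorescence 485/535 nm.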

[31] = Inflammasome Signaling qHTS Counterscreen: IL-1-beta AlphaLISA counterscreen against the NCATS CANVASS Library (AID 1347381);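 further: cell-free check with purified IL-1β in medium and no THP-1 cells; series mostly up to about 57 µM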
Outline: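 Cell-free interference check: compounds added to medium spiked with 4 pg purified IL-1β. Anti-IL-1β acceptor beads (6 ug/mL) with 0.6 nM biotinylated antibody added for 1 h at RT, then streptavidin donor beads (24 ug/mL) for 30 min in the dark. AlphaLISA read at 680/615 nm.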

[32] = Cytotoxicity qHTS for assessment of Hepg2 cells membrane integrity screened against the NCATS CANVASS Library (AID 1347387)
Outline: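 qHTS, 11-pt conc. series, 0.59 nM - 46 uM final; HepG2 2000 cells/well, overnight attachment; 5 hr compound exposure 37C/5% CO2; CytoTox-ONE, 10 min RT; fluorescence ex560/em590 = LDH from damaged membranes.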

[33] = qHTS assay for small molecule disruptors of mitochondrial membrane potential screened against the NCATS CANVASS Library (AID 1347389)
Outline: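 HepG2, 2,000 cells/well, attached overnight; compound 1 hr, 37C, 5% CO2; Mito-MPS dye 30 min, 37C; fluorescence 535 nm (monomer) and 590 nm (aggregate); decreased 590/535 ratio = depolarization.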

[34] = Secretion counterscreen for inhibitors of the SERCaMP assay screened against the NCATS CANVASS Library (AID 1347390);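 further: light from luciferase secreted into medium read as a measure of general secretion; series mostly up to about 77 µM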
Outline: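 SH-SY5Y cells expressing constitutively secreted GLuc, 1000 cells/well, attached 4 h at 37C, then exposed to compounds (0.001 - 77 uM, 11-pnt series) for 20 h. Coelenterazine added; luminescence read to flag secretory-pathway interferers.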

[35] = qHTS for activators of Nrf2/ARE signaling pathway screened against the NCATS CANVASS Library (AID 1347391); further: nearly all actives have a fitted effect of over 60% in size
Outline: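 Plate ARE-bla HepG2 cells at 2000/well and let them settle 5 h. Pin-transfer compounds in DMSO, incubate 16 h at 37C. Load CCF4 for 2 h at room temperature and read blue/green fluorescence.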

[36] = qHTS for activators of dead-cell proteases activity screened against the NCATS CANVASS Library (AID 1347392);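 further: luminescence from protease leaking out of membrane-damaged cells cleaving impermeant substrate; rising signal means more cytotoxicity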
Outline: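 HepG2 cells, 2000/well, attached 18 h at 37C, then exposed to compounds (11-point qHTS) for 5 h. Dead-cell protease release read as luminescence from cell-impermeant AAF-aminoluciferin substrate after 15 min at room temperature.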

[37] = qHTS for inhibitors of Wild type Zika virus screened against the NCATS CANVASS Library (AID 1347396);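 further: ATP luminescence of surviving cells so rescue from viral cell killing; series mostly up to about 46 µM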
Outline: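 Using ATP-based luminescence (CellTiter Glo), this screen scores rescue of Vero 766 cells from wild-type Zika killing at 72 h post-infection. Compounds are tested in a concentration series.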

[38] = Viability qHTS for inhibitors of the SERCaMP assay screened against the NCATS CANVASS Library (AID 1347400); further: series mostly up to about 92 µM; nearly all actives have a fitted effect of over 70% in size
Outline: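 SH-SY5Y SERCaMP MJH297 cells, 1000/well; 4 h settle, 37C/5% CO2; pin-transferred cpds; 48 h; CellTiter-Glo lum. Pos ctrl bortezomib 0.0001 - 4.6 uM.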

[39] = Redox Reaction Profiling qHTS: Assay Interference Panel against the NCATS CANVASS Library (AID 1347401)
Outline: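 Compounds in 11-point series incubated with 5 uM resazurin and 200 uM DTT in 50 mM HEPES pH 7.3, 50 mM NaCl. Resorufin fluorescence (Ex 525/Em 598) read before and after 15 min in the dark.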

Measured: Potency

Oc1ccc([C@H]2Oc3ccc(/C=C/c4cc(O)cc(O)c4)cc3C2c2cc(O)cc(O)c2)cc1 (some centres undefined)
active: [1] 24.7 µM | [30] 0.003 µM
inactive: all other assays above
